# Screens (PubChem BioAssay)
# SMN2 splice up – increases expression of the SMN2 splice variant | Potency, µM (top dose mostly 46.1 µM), hits mostly activators | HEK293 SMN2-luciferase splicing reporter, luminescence, 30-36 h | hit rate 2.8% among 210,000 | AID 1458; note: nearly all actives have a fitted effect of over 55% in size
#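 qHTS luciferase splicing reporter: luminescence rises when SMN2 exon 7 is included in transfected HEK293 cells. Compound exposure lasted 30-36 h at 37C, with 4.5 mM final sodium butyrate as control, followed by a ONE-Glo read.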
# NPC1 prom act – activates the NPC1 promoter. Huh7 NPC1 promoter luciferase reporter, 24 h. Potency, µM (doses to about 9.22 µM), usual class: activators. hit rate 2.4% among 320,000; note: nearly all actives have a fitted effect of over 60% in size
#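 Luciferase expression driven by the NPC1 promoter was measured in stably transfected Huh7 cells after a 24 h compound incubation, using a luciferase reagent and a luminescence read.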
# ELG1 genotox – inducers of genotoxicity in HEK293T ELG1-luciferase cells. AID 504466. Potency, µM (doses to about 46 µM), usual class: activators. HEK293T ELG1-luciferase reporter, luminescence, 16 h. hit rate 1.3% among 330,000; note: nearly all actives have a fitted effect of over 60% in size
#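 HEK293T cells expressing luciferase-tagged ELG1 were exposed to compound or DMSO vehicle for 16 hr at 37 °C and 5% CO2. Luciferase activity was then measured with ONE-Glo after 30 min at room temperature.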
# Luc counter – blocks Kinase-Glo luciferase, a counter-screen artifact | Q27757 | Kinase-Glo luciferase, ATP luminescence, 8 min | Potency, µM (series often up to 38.3 µM), hits mostly inhibitors | hit rate 0.28% among 200,000 | AID 1379; note: nearly all actives have a fitted effect of over 60% in size
#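 Luminescence was the read-out, taken after 8-minute incubation at ambient temperature. Luciferase turned over luciferin with 10 uM ATP in imidazole pH 7.2 buffer containing KCl, MgCl2, Tween 20 and BSA.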
# FLuc modulator – inhibits or activates purified firefly luciferase, miR-21 counter-screen; P08659; purified FLuc, Km substrates, luminescence inhibition; Potency, µM (series often up to 57.5 µM), most hits filed as inhibitors; hit rate 6.9% among 360,000; AID 588342; note: nearly all actives have a fitted effect of over 55% in size
# Target sequence (P08659 whole entry, looked up): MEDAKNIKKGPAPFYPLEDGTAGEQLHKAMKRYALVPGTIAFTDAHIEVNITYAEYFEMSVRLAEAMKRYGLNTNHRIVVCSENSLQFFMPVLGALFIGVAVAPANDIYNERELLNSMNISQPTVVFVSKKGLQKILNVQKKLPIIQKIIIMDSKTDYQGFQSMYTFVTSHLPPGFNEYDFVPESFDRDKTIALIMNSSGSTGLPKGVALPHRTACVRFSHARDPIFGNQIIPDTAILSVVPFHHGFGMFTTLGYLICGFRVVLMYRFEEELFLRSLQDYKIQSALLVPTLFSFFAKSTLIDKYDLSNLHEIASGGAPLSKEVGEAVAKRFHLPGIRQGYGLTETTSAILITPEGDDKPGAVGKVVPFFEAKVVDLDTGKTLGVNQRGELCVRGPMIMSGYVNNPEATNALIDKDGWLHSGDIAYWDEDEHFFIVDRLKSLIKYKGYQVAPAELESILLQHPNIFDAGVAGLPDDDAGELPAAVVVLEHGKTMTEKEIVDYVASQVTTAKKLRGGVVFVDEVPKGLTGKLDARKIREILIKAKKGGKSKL
#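 Purified P. pyralis luciferase, 10 nM final, with Km-level 10 uM D-luciferin and 10 uM ATP in 50 mM Tris acetate pH 7.5, 10 mM Mg acetate, 0.01% Tween-20, 0.05% BSA; 6-point qHTS titration about 60 µM downward; luminescence read.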
# Rab9 promoter act – Rab9 promoter activation | Huh7 Rab9 promoter-luciferase reporter, luminescence, 24 h | Potency, µM (series often up to 9.22 µM), hits mostly activators | hit rate 2.8% among 320,000 | AID 485297; note: nearly all actives have a fitted effect of over 60% in size
#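 Quantitative HTS format; Huh7 Rab9-luciferase reporter cells (1500/well) receive compound 2 h post-plating, incubate 24 h at 37 °C, then get luciferase reagent for 10 min before luminescence reading.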
# A number is an active result; 0 = inactive; ? = inconclusive; - = not tested or not shown; [ ] = another dose, or the depositor's remark. Hits are enriched below; roughly 7.5% of the tested compounds scored in any of these assays. Calls come from the whole dose curve; as a rule, active = well fitted curve in the direction sought with a large enough effect; inconclusive = small, poorly fitted or top-dose-only effect, or another doubt; inactive = no such curve, though single readings can be large; an effect the other way counts as inactive or inconclusive.
SMILES,SMN2 splice up,NPC1 prom act,ELG1 genotox,Luc counter,FLuc modulator,Rab9 promoter act
COc1cccc(-c2ccc(-c3noc(-c4ccccc4F)n3)c(OC)n2)c1,0,0,?,0,?,0
NC(=O)C1CCN(Cc2ccc(OCc3ccccc3)cc2)CC1,-,2.5µM,?,-,15µM,?
Nc1ccccc1Nc1ccccc1,0,0,0,0,0,0[1.84 µM]
CC(=O)Oc1cccc(-c2nc3ccccc3c(=O)o2)c1,-,0,0,0,19µM,0
Cc1cc2c(cc1S(=O)(=O)CCC(=O)N1CCN(c3ccccc3)CC1)OCC(=O)N2,-,-,-,-,0,-
O=C(Nc1nc2nccc(-c3ccccc3)n2n1)c1ccccc1,-,2.82µM,?,-,?,2.51µM
Cc1ccc(OCC(=O)NNC(=O)c2ccco2)c(C)c1,-,0,0,-,12µM,0
COc1cc(/C=N/NC(=O)c2ccccn2)ccc1OC(=O)c1cccs1,-,?,?,-,13µM,0
CC1(CC(=O)N/N=C/c2ccc(-c3ccc(Cl)cc3)o2)OCCO1,0,0,0,0,3.4µM,0
COc1ccc(/C=C\C(=O)NCC(=O)N/N=C/c2cccc(OC)c2O)cc1,-,0,0[9.26 µM],-,0,0
COc1cccc(NC(=O)CSc2nc3cc(OC)c(OC)cc3c3nc(-c4ccccc4)nn23)c1,0,-,-,-,0,-
COc1ccc(CC(=O)Nc2ccc(NC(=O)c3ccccc3F)cc2)cc1,-,0,0,0,0,0
Cc1ccc(S(=O)(=O)Nc2ccc3nc(-c4cccn4C)[nH]c3c2)cc1,8.91µM,0,0,0,0,0
c1ccc(CSc2ccc(-c3ccccn3)nn2)cc1,0.79µM,0.79µM,2.3µM,0,4.8µM,2.2µM
CCn1nc(NC(=O)C2CCCO2)c2cc3cc(C)ccc3nc21 (stereo not given),?,0,0,0,17µM,?
O=[N+]([O-])c1ccc2nc(/C=C/c3ccc(Cl)cc3)[nH]c2c1,0,?,0,0,5.36µM,?
CS(=O)(=O)N1CCN(c2nc(-c3ccc(F)cc3)cs2)CC1,0,0,0,0,11µM,0
COc1cccc(OCC(=O)Nc2nnc3n2CCS3)c1,-,-,-,-,0,-
COc1ccc(C2C(=O)N(C3CCCCCC3)CC(=O)N2Cc2ccc(C)cc2)cc1OC (stereo not given),-,-,-,-,0,-
O=C1NCCN(Cc2ccc(F)cc2)C1=O,-,-,-,-,0,-
COc1cc(OC)cc(-c2nc(-c3ccccc3)no2)c1,22µM,?,?,0,0[2.3 µM],?
Cc1ccc(-c2nnc(SCC(=O)NCc3ccccc3)o2)cc1,0,-,-,-,0,-
COc1ccc(/C=C2\SC(=O)N(CCNC(=O)CN3C(=O)NC4(CCCC4)C3=O)C2=O)cc1,-,0,0,-,0,0
Cc1ccc2oc(-c3ccc(C)c(NC(=O)/C=C/c4ccco4)c3)nc2c1,?,-,-,-,12µM,-
Cc1cc(-c2ccccc2)nc(N/N=C/c2ccc([N+](=O)[O-])cc2)n1,0[1.84 µM],0,0,0,0,0
SMILES,SMN2 splice up,NPC1 prom act,ELG1 genotox,Luc counter,FLuc modulator,Rab9 promoter act
CCOC(=O)c1oc2ccccc2c1COC(=O)C(C)NC(=O)c1ccco1 (stereo not given),-,0,0,-,0,0
c1ccc2c(c1)Cc1cc3cc4c(cc3nc1-2)OCO4,0.5µM,-,-,2.8µM,-,-
Cc1ccc(Nc2nnc(SCC(=O)Nc3ccc(S(=O)(=O)N4CCOCC4)cc3)s2)cc1,0,0,?,0,3.01µM,0
Cc1cc(C)cc(NC(=O)N2CCC(CN3CCc4ccccc4C3)CC2)c1,-,-,-,-,0,-
COc1cccc(NC(=O)Nc2ccc3nsnc3c2)c1,12.6µM,?,0,0,7.57µM,2.82µM
CCOC(=O)c1sc(NC(=O)c2ccc(Cl)s2)cc1C,7.94µM,?,2.31µM,0,0.601µM,1µM
Cc1c(C(=O)O)[nH]c2c1C(=O)CC(c1ccc(C(C)(C)C)cc1)C2 (stereo not given),-,?,?,-,9.5µM,?
CCc1ccc(Cn2c(CNS(=O)(=O)c3ccc([N+](=O)[O-])cc3)nc3cccnc32)cc1,-,-,-,-,0,-
COc1ccc(-c2nc(C)c(CCNC(=O)c3ccco3)s2)cc1,-,-,-,-,27µM,-
CC1=NN(C(N)=S)C(=O)C1N=Nc1ccc(Br)cc1 (stereo not given),-,2.2µM,9.2µM,-,6µM,3.5µM
CCN(C(=O)COC(=O)c1cccnc1Nc1ccccc1F)C1CCS(=O)(=O)C1 (stereo not given),?,?,0,10µM,?,?
COc1ccc(-n2c(/C=C/c3cc(OC)c(OC)cc3OC)nc3cc4ccccc4cc3c2=O)cc1Cl,-,-,-,-,0,-
Cc1ccc2nc(SC(C)C(=O)N3CCOCC3)[nH]c2c1 (stereo not given),20µM,2.51µM,?,0,23.9µM,3.16µM
